# Data reported in the supplement of paper PMC10037445.
# “And” between values parts separate entries of the source, which are not always exact repeats. Equal entries are not always repeated. Over roughly 2,900 compounds, “NF-kB SEAP reporter activity, fold change vs agonist alone” has its median near 0.99; the highest 2% begin near 2.6. The entries come from a sample that favours the highest values as a whole.
# How the values were obtained:
# [1] = tested on: RAW-Dual; assay: NF-kB SEAP reporter activity, fold change vs agonist alone; cytotoxicity flag (confluency mask): not cytotoxic; higher = enhanced NF-kB activity
# In short: (§1)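 RAW-Dual macrophages (50,000 cells/well in DMEM, 384-well plates) received 50 nL of library stock by pin tool, then a PRR agonist 1 h later, and were kept at 37 °C, 5% CO2. After 20 hours, supernatant was read for IRF by QuantiLuc luminescence and for NF-κB by QuantiBlue absorbance at 620 nm. Reporter activity is fold change over agonist-alone wells. Cytotoxic wells had IncuCyte confluency below 70% of agonist controls in both mask sets.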
# [2] = tested on: RAW-Dual; assay: NF-kB SEAP reporter activity, fold change vs agonist alone; higher = enhanced NF-kB activity
# In short: as §1
# [3] = tested on: RAW-Dual; assay: NF-kB SEAP reporter activity, fold change vs agonist alone; cytotoxicity flag (confluency mask): cytotoxic (confluency <70% of control); higher = enhanced NF-kB activity
# In short: as §1
# [4] = agonist: ODN 1826 (TLR9) 0.5 ug/mL
# [5] = agonist: Pam2CSK4 (TLR2/6) 0.1 ug/mL
# [6] = agonist: Pam3CSK4 (TLR2/1) 0.1 ug/mL
# [7] = library stock concentration (final ~1000-fold dilution): 10 mM, cytotoxicity flag (confluency mask): cytotoxic (confluency <70% of control), agonist: Imiquimod (TLR7) […]
# [8] = library stock concentration (final ~1000-fold dilution): 10 mM, cytotoxicity flag (confluency mask): cytotoxic (confluency <70% of control), agonist: MPLA (TLR4) […]
# [9] = library stock concentration (final ~1000-fold dilution): 10 mM, cytotoxicity flag (confluency mask): not cytotoxic, agonist: Imiquimod (TLR7) […]
# [10] = library stock concentration (final ~1000-fold dilution): 10 mM, cytotoxicity flag (confluency mask): not cytotoxic, agonist: MPLA (TLR4) […]
compound,measurement,setting,value
COc1cc2ncnc(Nc3cccc(Cl)c3F)c2cc1OC(=O)N1CCN(C)CC1C (stereo not drawn) (library stock concentration (final ~1000-fold dilution): 10 mM),NF-kB SEAP reporter activity,[1]; agonist: LPS (TLR4) 0.1 ug/mL,1.19
same,NF-kB SEAP reporter activity,[1]; [4],0.84
same,NF-kB SEAP reporter activity,[1]; [5],1.19
same,NF-kB SEAP reporter activity,[1]; [6],1.1
COc1cc2ncnc(Nc3cccc(Cl)c3)c2cc1OC,NF-kB SEAP reporter activity,[2]; [7],1.58
same,NF-kB SEAP reporter activity,[2]; [8],1.42
C#Cc1cccc(Nc2ncnc3cc(OCCOC)c(OCCOC)cc23)c1.Cl,NF-kB SEAP reporter activity,"[2]; library stock concentration (final ~1000-fold dilution): 2 mM, cytotoxicity flag (confluency mask): not cytotoxic, agonist: Imiquimod (TLR7) […]",0.949
same,NF-kB SEAP reporter activity,"[2]; library stock concentration (final ~1000-fold dilution): 2 mM, cytotoxicity flag (confluency mask): not cytotoxic, agonist: MPLA (TLR4) […]",1.39
C#Cc1cccc(Nc2ncnc3cc(OCCOC)c(OCCO)cc23)c1.Cl (library stock concentration (final ~1000-fold dilution): 10 mM),NF-kB SEAP reporter activity,[1]; agonist: LPS (TLR4) 0.1 ug/mL,4.71
same,NF-kB SEAP reporter activity,[1]; [4],1.41
same,NF-kB SEAP reporter activity,[1]; [5],1.02
same,NF-kB SEAP reporter activity,[1]; [6],1.87
NS(=O)(=O)OC[C@H]1C[C@@H](Nc2ccnc3cc(-c4cccc(SC(F)(F)F)c4)nn23)[C@H](O)[C@@H]1O (library stock concentration (final ~1000-fold dilution): 10 mM),NF-kB SEAP reporter activity,[3]; agonist: LPS (TLR4) 0.1 ug/mL,0.308
same,NF-kB SEAP reporter activity,[3]; [4],0.19
same,NF-kB SEAP reporter activity,[3]; [5],0.0814
same,NF-kB SEAP reporter activity,[3]; [6],0.152
NS(=O)(=O)OC[C@H]1C[C@@H](Nc2ccnc3cc(-c4cccc(SC(F)(F)F)c4)nn23)[C@H](O)[C@@H]1O,NF-kB SEAP reporter activity,[2]; [7],0.145
same,NF-kB SEAP reporter activity,[2]; [8],0.255
CCNC(=O)[C@]12CCC(C)(C)C[C@H]1[C@H]1C(=O)C=C3[C@@]4(C)C=C(C#N)C(=O)C(C)(C)[C@@H]4CC[C@@]3(C)[C@]1(C)CC2 (library stock concentration (final ~1000-fold dilution): 10 mM),NF-kB SEAP reporter activity,[1]; agonist: LPS (TLR4) 0.1 ug/mL,0.324
same,NF-kB SEAP reporter activity,[1]; [4],0.193
same,NF-kB SEAP reporter activity,[1]; [5],0.0804
same,NF-kB SEAP reporter activity,[1]; [6],0.173
CCNC(=O)[C@]12CCC(C)(C)C[C@H]1[C@H]1C(=O)C=C3[C@@]4(C)C=C(C#N)C(=O)C(C)(C)[C@@H]4CC[C@@]3(C)[C@]1(C)CC2,NF-kB SEAP reporter activity,[2]; [9],0.15
same,NF-kB SEAP reporter activity,[2]; [10],0.256
CC(O)C(=O)O.CN1CCN(c2ccc3nc(-c4c(N)c5c(F)cccc5[nH]c4=O)[nH]c3c2)CC1 (library stock concentration (final ~1000-fold dilution): 10 mM),NF-kB SEAP reporter activity,[3]; agonist: LPS (TLR4) 0.1 ug/mL,0.341
same,NF-kB SEAP reporter activity,[3]; [4],0.18
same,NF-kB SEAP reporter activity,[3]; [5],0.15
same,NF-kB SEAP reporter activity,[3]; [6],0.219
CC(O)C(=O)O.CN1CCN(c2ccc3nc(-c4c(N)c5c(F)cccc5[nH]c4=O)[nH]c3c2)CC1,NF-kB SEAP reporter activity,[2]; [7],0.335
same,NF-kB SEAP reporter activity,[2]; [8],0.591
C=C(CC(=O)OCCCCCCCC)C(=O)O,NF-kB SEAP reporter activity,[2]; [9],0.711
same,NF-kB SEAP reporter activity,[2]; [10],0.955
C=C(CC(=O)OCCCCCCCC)C(=O)O (library stock concentration (final ~1000-fold dilution): 10 mM),NF-kB SEAP reporter activity,[1]; agonist: LPS (TLR4) 0.1 ug/mL,0.76
same,NF-kB SEAP reporter activity,[1]; [4],0.641
same,NF-kB SEAP reporter activity,[1]; [5],0.455
same,NF-kB SEAP reporter activity,[1]; [6],0.645
NCC(O)(c1ccc(Cl)cc1)c1ccc(-c2cn[nH]c2)cc1 (stereo not drawn),NF-kB SEAP reporter activity,[2]; [9],0.966
same,NF-kB SEAP reporter activity,[2]; [10],0.527
NCC(O)(c1ccc(Cl)cc1)c1ccc(-c2cn[nH]c2)cc1 (stereo not drawn) (library stock concentration (final ~1000-fold dilution): 10 mM),NF-kB SEAP reporter activity,[1]; agonist: LPS (TLR4) 0.1 ug/mL,0.342
same,NF-kB SEAP reporter activity,[1]; [4],0.435
same,NF-kB SEAP reporter activity,[1]; [5],0.236
same,NF-kB SEAP reporter activity,[1]; [6],0.327
CN1C(=N)NC(C)(c2cc(NC(=O)c3ccc(F)cn3)ccc2F)CS1(=O)=O.O=C(O)C(F)(F)F (stereo not drawn),NF-kB SEAP reporter activity,[2]; [9],0.873
same,NF-kB SEAP reporter activity,[2]; [10],0.781
CN1C(=N)NC(C)(c2cc(NC(=O)c3ccc(F)cn3)ccc2F)CS1(=O)=O.O=C(O)C(F)(F)F (stereo not drawn) (library stock concentration (final ~1000-fold dilution): 10 mM),NF-kB SEAP reporter activity,[1]; agonist: LPS (TLR4) 0.1 ug/mL,0.826
same,NF-kB SEAP reporter activity,[1]; [4],0.731
same,NF-kB SEAP reporter activity,[1]; [5],0.823
same,NF-kB SEAP reporter activity,[1]; [6],0.856
O=C(OCC1OC(OC(=O)c2cc(O)c(O)c(OC(=O)c3cc(O)c(O)c(O)c3)c2)C(OC(=O)c2cc(O)c(O)c(OC(=O)c3cc(O)c(O)c(O)c3)c2)C(OC(=O)c2cc(O)c(O)c(OC(=O)c3cc(O)c(O)c(O)c3)c2)C1OC(=O)c1cc(O)c(O)c(OC(=O)c2cc(O)c(O)c(O)c2)c1)c1cc(O)c(O)c(OC(=O)c2cc(O)c(O)c(O)c2)c1 (stereo not drawn) (library stock concentration (final ~1000-fold dilution): 10 mM),NF-kB SEAP reporter activity,[1]; agonist: LPS (TLR4) 0.1 ug/mL,1.25
same,NF-kB SEAP reporter activity,[1]; [4],0.116
same,NF-kB SEAP reporter activity,[1]; [5],1.04
same,NF-kB SEAP reporter activity,[1]; [6],0.185
O=C(OCC1OC(OC(=O)c2cc(O)c(O)c(OC(=O)c3cc(O)c(O)c(O)c3)c2)C(OC(=O)c2cc(O)c(O)c(OC(=O)c3cc(O)c(O)c(O)c3)c2)C(OC(=O)c2cc(O)c(O)c(OC(=O)c3cc(O)c(O)c(O)c3)c2)C1OC(=O)c1cc(O)c(O)c(OC(=O)c2cc(O)c(O)c(O)c2)c1)c1cc(O)c(O)c(OC(=O)c2cc(O)c(O)c(O)c2)c1 (stereo not drawn),NF-kB SEAP reporter activity,[2]; [9],0.144
same,NF-kB SEAP reporter activity,[2]; [10],0.319
C=CC1CC1(NC(=O)C1CC(Oc2ncc(OC)c3ccc(Cl)cc23)CN1C(=O)C(NC(=O)OC(C)(C)C)C(C)(C)C)C(=O)NS(=O)(=O)C1CC1 (stereo not drawn),NF-kB SEAP reporter activity,[2]; [8],1.06
C=CC1CC1(NC(=O)C1CC(Oc2ncc(OC)c3ccc(Cl)cc23)CN1C(=O)C(NC(=O)OC(C)(C)C)C(C)(C)C)C(=O)NS(=O)(=O)C1CC1 (stereo not drawn) (library stock concentration (final ~1000-fold dilution): 10 mM),NF-kB SEAP reporter activity,[3]; agonist: LPS (TLR4) 0.1 ug/mL,1.1
same,NF-kB SEAP reporter activity,[3]; [4],0.915
same,NF-kB SEAP reporter activity,[3]; [5],0.518
same,NF-kB SEAP reporter activity,[3]; [6],0.508
Cc1cc(Nc2cc(N3CCN(C)CC3)nc(/C=C/c3ccccc3)n2)n[nH]1.O=C(O)C(O)C(O)C(=O)O (library stock concentration (final ~1000-fold dilution): 10 mM),NF-kB SEAP reporter activity,[1]; agonist: LPS (TLR4) 0.1 ug/mL,0.407
same,NF-kB SEAP reporter activity,[1]; [4],0.191
same,NF-kB SEAP reporter activity,[1]; [5],0.297
same,NF-kB SEAP reporter activity,[1]; [6],0.279
Cc1cc(Nc2cc(N3CCN(C)CC3)nc(/C=C/c3ccccc3)n2)n[nH]1.O=C(O)C(O)C(O)C(=O)O,NF-kB SEAP reporter activity,[2]; [9],0.89
same,NF-kB SEAP reporter activity,[2]; [10],0.85
CNC(C)C(=O)NC(C(=O)N1CCCC1c1nc(C(=O)c2ccc(F)cc2)cs1)C1CCCCC1 (stereo not drawn) (library stock concentration (final ~1000-fold dilution): 10 mM),NF-kB SEAP reporter activity,[3]; agonist: LPS (TLR4) 0.1 ug/mL,0.436
same,NF-kB SEAP reporter activity,[3]; [4],0.764
same,NF-kB SEAP reporter activity,[3]; [5],0.902
same,NF-kB SEAP reporter activity,[3]; [6],0.517
CNC(C)C(=O)NC(C(=O)N1CCCC1c1nc(C(=O)c2ccc(F)cc2)cs1)C1CCCCC1 (stereo not drawn),NF-kB SEAP reporter activity,[2]; [7],1.16
same,NF-kB SEAP reporter activity,[2]; [8],0.714
O=c1cc(-c2ccc(O)cc2)oc2cccc(O)c12,NF-kB SEAP reporter activity,[2]; [9],1.07
same,NF-kB SEAP reporter activity,[2]; [10],1.37
O=c1cc(-c2ccc(O)cc2)oc2cccc(O)c12 (library stock concentration (final ~1000-fold dilution): 10 mM),NF-kB SEAP reporter activity,[1]; agonist: LPS (TLR4) 0.1 ug/mL,1.55
same,NF-kB SEAP reporter activity,[1]; [4],1.15
same,NF-kB SEAP reporter activity,[1]; [5],1.09
same,NF-kB SEAP reporter activity,[1]; [6],1.82
CC(C)(C)C(=O)Oc1ccc(S(=O)(=O)Nc2ccccc2C(=O)NCC(=O)O)cc1 (library stock concentration (final ~1000-fold dilution): 10 mM),NF-kB SEAP reporter activity,[1]; agonist: LPS (TLR4) 0.1 ug/mL,1.36 and 1.08
same,NF-kB SEAP reporter activity,[1]; [4],0.906 and 0.939
same,NF-kB SEAP reporter activity,[1]; [5],1.39 and 1
same,NF-kB SEAP reporter activity,[1]; [6],0.652 and 1.02
O=C(O)CSc1nnc(Br)n1-c1ccc(C2CC2)c2ccccc12 (library stock concentration (final ~1000-fold dilution): 10 mM),NF-kB SEAP reporter activity,[1]; agonist: LPS (TLR4) 0.1 ug/mL,1.32
same,NF-kB SEAP reporter activity,[1]; [4],1.01
same,NF-kB SEAP reporter activity,[1]; [5],1.24
same,NF-kB SEAP reporter activity,[1]; [6],1.18
O=C(O)CSc1nnc(Br)n1-c1ccc(C2CC2)c2ccccc12,NF-kB SEAP reporter activity,[2]; [10],0.983
O=C(O)CSc1cc(NS(=O)(=O)c2ccc(Br)cc2)c2ccccc2c1O,NF-kB SEAP reporter activity,[2]; [9],1.12
same,NF-kB SEAP reporter activity,[2]; [10],2.21
CC(C)(C)C(=O)Oc1ccc(S(=O)(=O)Nc2ccccc2C(=O)NCC(=O)O)cc1,NF-kB SEAP reporter activity,[2]; [9],0.966
O=C(O)CSc1cc(NS(=O)(=O)c2ccc(Br)cc2)c2ccccc2c1O (library stock concentration (final ~1000-fold dilution): 10 mM),NF-kB SEAP reporter activity,[1]; agonist: LPS (TLR4) 0.1 ug/mL,3.16
same,NF-kB SEAP reporter activity,[1]; [4],1.31
same,NF-kB SEAP reporter activity,[1]; [5],1.24
same,NF-kB SEAP reporter activity,[1]; [6],2.31
